{"source": "paper PMC4336329", "about": "(PLoS ONE, 2015)", "note": "About 14,000 (4.5%) of roughly 310,000 compounds showed an effect of 50% or more. The effect is printed as a negative number. Many of the other results were omitted from the sample, so strong results are more common in it than they were.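 Note: peak tail current of the secondary pulse compared with the same well before compound.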", "data": [{"target": "human ether-à-go-go-related gene (hERG) potassium channel (human, UniProt Q12809)", "sequence (Q12809 whole entry, looked up)": "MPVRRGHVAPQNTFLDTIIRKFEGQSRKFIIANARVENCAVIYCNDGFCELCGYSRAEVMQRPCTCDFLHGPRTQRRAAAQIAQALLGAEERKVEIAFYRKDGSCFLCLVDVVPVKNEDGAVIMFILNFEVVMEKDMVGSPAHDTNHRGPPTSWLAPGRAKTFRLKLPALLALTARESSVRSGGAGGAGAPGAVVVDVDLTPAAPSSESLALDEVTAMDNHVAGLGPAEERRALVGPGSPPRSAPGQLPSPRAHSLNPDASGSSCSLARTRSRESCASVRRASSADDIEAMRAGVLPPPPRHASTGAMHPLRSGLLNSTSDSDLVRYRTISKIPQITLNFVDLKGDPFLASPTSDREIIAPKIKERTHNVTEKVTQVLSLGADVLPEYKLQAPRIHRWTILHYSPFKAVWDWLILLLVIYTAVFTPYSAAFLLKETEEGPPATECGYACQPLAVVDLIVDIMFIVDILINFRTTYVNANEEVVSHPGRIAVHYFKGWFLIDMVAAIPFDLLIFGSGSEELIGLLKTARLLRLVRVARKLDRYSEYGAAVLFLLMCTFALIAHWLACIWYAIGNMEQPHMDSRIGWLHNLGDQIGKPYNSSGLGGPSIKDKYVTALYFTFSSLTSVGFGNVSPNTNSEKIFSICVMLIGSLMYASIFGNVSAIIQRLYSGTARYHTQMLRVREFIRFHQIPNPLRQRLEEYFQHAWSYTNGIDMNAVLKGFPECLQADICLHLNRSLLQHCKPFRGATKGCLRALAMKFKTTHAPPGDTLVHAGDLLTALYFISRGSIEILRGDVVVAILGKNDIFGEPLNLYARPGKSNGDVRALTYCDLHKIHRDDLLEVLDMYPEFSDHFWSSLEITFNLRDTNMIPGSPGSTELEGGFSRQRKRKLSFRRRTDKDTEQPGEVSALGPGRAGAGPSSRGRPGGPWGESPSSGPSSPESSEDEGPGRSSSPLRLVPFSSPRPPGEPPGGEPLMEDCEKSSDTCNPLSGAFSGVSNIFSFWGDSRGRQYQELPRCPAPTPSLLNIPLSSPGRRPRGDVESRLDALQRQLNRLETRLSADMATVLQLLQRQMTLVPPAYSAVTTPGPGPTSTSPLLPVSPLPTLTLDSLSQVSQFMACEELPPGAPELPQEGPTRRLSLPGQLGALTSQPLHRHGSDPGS", "test": "primary screen, population patch clamp on CHO cells stably expressing hERG; higher = less effect of the substance", "units": {"hERG current change (%, negative = inhibition) at 10uM": "%"}, "values": [{"smiles": "COc1ccc(CCNc2nc(=O)[nH]nc2C)cc1OC", "hERG current change (%, negative = inhibition) at 10uM": 2.35}, {"smiles": "Cc1cccc(CN2CCN(CC(C)C)C(CCO)C2)n1", "note": "(centres unmarked)", "hERG current change (%, negative = inhibition) at 10uM": 17.7}, {"smiles": "COc1cc(/C=C(\\C#N)C(=O)Nc2ccccc2F)ccc1OCCN1CCOCC1", "hERG current change (%, negative = inhibition) at 10uM": -64.6}, {"smiles": "CC(C)N(C(=O)CSc1nnc(NC(=O)C2CCC2)s1)C(C)C", "hERG current change (%, negative = inhibition) at 10uM": -11.1}, {"smiles": "COc1ccc(-c2oc3ccc(N4CCOCC4)cc3c2C#CC2(O)CCCCC2)cc1", "hERG current change (%, negative = inhibition) at 10uM": 17.3}, {"smiles": "O=C(COc1ccc([N+](=O)[O-])cc1)Nc1ccc(S(=O)(=O)N2CCOCC2)cc1", "hERG current change (%, negative = inhibition) at 10uM": -53.8}, {"smiles": "Cn1c(=O)cc(SCC(=O)NCc2ccc(F)cc2)c2ccccc21", "hERG current change (%, negative = inhibition) at 10uM": -17.4}, {"smiles": "O=C(Nc1cc(C(=O)N2CCCC2)ccc1N1CCCC1)C1CC1", "hERG current change (%, negative = inhibition) at 10uM": -12.9}, {"smiles": "CCSc1nnc(NC(=O)[C@@H](NC(=O)c2ccccc2F)C(C)C)s1", "hERG current change (%, negative = inhibition) at 10uM": -8.27}, {"smiles": "CCOC(=O)C1CCN(S(=O)(=O)c2ccc3c(c2)CC(=O)N3C)CC1", "hERG current change (%, negative = inhibition) at 10uM": -22}, {"smiles": "CCS(=O)(=O)N1CCN(S(=O)(=O)c2ccc3c(c2)OCCO3)CC1", "hERG current change (%, negative = inhibition) at 10uM": 17.5}, {"smiles": "O=C(NC1CC2CCC(C1)N2Cc1ccccc1)c1ccccc1Br", "note": "(centres unmarked)", "hERG current change (%, negative = inhibition) at 10uM": -20.1}, {"smiles": "COC(=O)CSC1=C(C#N)C(c2ccccc2OC)C(C(=O)OC)C(=O)N1", "note": "(centres unmarked)", "hERG current change (%, negative = inhibition) at 10uM": 15.6}, {"smiles": "CS(=O)(=O)N1CCCC(C(=O)NCCN2CCC(Cc3ccccc3)CC2)C1", "note": "(centres unmarked)", "hERG current change (%, negative = inhibition) at 10uM": -28}, {"smiles": "COC(=O)C(C)Sc1nc2c(c(=O)[nH]c(=O)n2C)n1CCCc1ccccc1", "note": "(centres unmarked)", "hERG current change (%, negative = inhibition) at 10uM": -72.2}, {"smiles": "O=C(Nc1ccc(Cl)cc1)C1=Cc2ccccc2OC1", "hERG current change (%, negative = inhibition) at 10uM": -9.34}, {"smiles": "CC1CCC(C(C)C)C(OC(=O)C[n+]2cc(-c3ccc(Cl)cc3)n3c2CCCCC3)C1.[Cl-]", "note": "(centres unmarked)", "hERG current change (%, negative = inhibition) at 10uM": -79.4}, {"smiles": "CCc1cc2c(N3CCN(C)CC3)ncnc2s1.Cl", "hERG current change (%, negative = inhibition) at 10uM": -29}, {"smiles": "CCOC(=O)C1(Cc2ccccc2)CCN(Cc2csc(C(C)=O)c2)CC1", "hERG current change (%, negative = inhibition) at 10uM": -24.2}, {"smiles": "O=C(CCCC(=O)N/N=C\\c1ccccn1)N/N=C\\c1ccccn1", "hERG current change (%, negative = inhibition) at 10uM": 2.44}]}]}
